Data as given in PubChem BioAssay (NCI).
Values joined by “and” are separate entries in the source; they are usually repeats but may differ in a detail not shown here. Equal values may be shown once. This is part of a sample that, as a whole, favours compounds with a hit. Of some 83,000 tested, about 20% had one in any assay.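 Compound tested at a single concentration for 48 hours in 96-well plates; a percent growth value below 10 was scored as active.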 Active and inactive are the calls of the source.

Key:
Test in all cases: NCI-60 one-dose screen, 48 h (100 = growth as untreated, 0 = no growth, -100 = all killed)
Settings in all cases: 10 µM unless noted
T-47D breast = system: T-47D breast
BT-549 breast = system: BT-549 breast
MDA-MB-435 melanoma = system: MDA-MB-435 melanoma
SW-620 colon = system: SW-620 colon
MCF7 breast = system: MCF7 breast
HCT-116 colon = system: HCT-116 colon
HCC-2998 colon = system: HCC-2998 colon
KM12 colon = system: KM12 colon
MDA-MB-468 breast = system: MDA-MB-468 breast

Measured: growth

CCN(C(=O)CN1C(=O)/C(=C/c2ccco2)SC1=S)C1CCS(=O)(=O)C1 (stereo unspecified)
inactive: T-47D breast 78.1% | BT-549 breast 97% | MDA-MB-435 melanoma 92.2% | SW-620 colon 102% | MCF7 breast 91.8% | HCT-116 colon 98.2% | HCC-2998 colon 106% | KM12 colon 103% | MDA-MB-468 breast 61%

COc1ccc(N=Nc2c(N)nn3c(N)c(C#N)c(-c4ccccc4)nc23)cc1
active: BT-549 breast -16.7%
inactive: T-47D breast 16.4% | MDA-MB-435 melanoma 62.5% | SW-620 colon 66.2% | MCF7 breast 14.5% | HCT-116 colon 20.2% | HCC-2998 colon 65.2% | KM12 colon 45%

COc1ccc(-n2c(NC(=O)N3CCN(C)CC3)c(C#N)c3ccccc32)cc1
inactive: T-47D breast 55.2% | BT-549 breast 57.7% | MDA-MB-435 melanoma 71.7% | SW-620 colon 69.2% | MCF7 breast 35.5% | HCT-116 colon 48% | HCC-2998 colon 89% | KM12 colon 34.1% | MDA-MB-468 breast 38.3%

CCC(=O)c1c2c(c3ccc4c5ccccc5ccc4n13)C(=O)c1ccccc1C2=O
inactive: T-47D breast 87.2% | BT-549 breast 114% | SW-620 colon 88.5% | MCF7 breast 54% | HCT-116 colon 92.6% | HCC-2998 colon 65.4% | KM12 colon 68.9% | MDA-MB-468 breast 88.6%
active: MDA-MB-435 melanoma -89.8%

Cn1ncc2c(N)nc(Oc3ccccc3-c3ccccc3)nc21
inactive: T-47D breast 31.9% | SW-620 colon 25.2% | HCT-116 colon 15.6% | HCC-2998 colon 62.2% | KM12 colon 24%
active: BT-549 breast -1.44% | MDA-MB-435 melanoma -38.2% | MCF7 breast 9.1% | MDA-MB-468 breast -24.1%

CC(=O)C[n+]1cccc2c3ccccc3ccc21
inactive: T-47D breast 77.2% | BT-549 breast 107% | MDA-MB-435 melanoma 84.6% | SW-620 colon 92.3% | MCF7 breast 77.7% | HCT-116 colon 87.4% | HCC-2998 colon 114% | KM12 colon 88.2%
active: MDA-MB-468 breast 8.54%

COc1ccc(CCC2NCCc3c(Br)c4c(c(OC)c32)OCO4)cc1 (stereo unspecified)
inactive: T-47D breast 31.2%
active: BT-549 breast -19% | MDA-MB-435 melanoma -64.5% | SW-620 colon 2.69% | MCF7 breast 3.82% | HCT-116 colon 4.11% | HCC-2998 colon -23.2% | KM12 colon 3.9% | MDA-MB-468 breast -18.1%

CCCn1c(NC(=O)c2cccc(C(N)=O)c2)nc2cc(CN3CCCCC3)ccc21
inactive: T-47D breast 86.6% | MDA-MB-435 melanoma 101% | SW-620 colon 113% | MCF7 breast 71.5% | HCC-2998 colon 116% | KM12 colon 22.8% | MDA-MB-468 breast 82.5%
active: BT-549 breast -10.8% | HCT-116 colon 5.91%

COc1ccc(/C=C/c2nc3ccccc3n3c(-c4cccc([N+](=O)[O-])c4)nnc23)cc1
active: T-47D breast -7.62% | BT-549 breast -87.5% | MDA-MB-435 melanoma -46.5% | SW-620 colon -22.3% | MCF7 breast -64.5% | HCT-116 colon -76.2% | HCC-2998 colon -84.5% | KM12 colon -67.3% | MDA-MB-468 breast -65%

O=C1Nc2cc(-c3ccc(NS(=O)(=O)c4ccc(-c5ccccc5)cc4)cc3)ccc2/C1=C/c1ccc[nH]1
active: T-47D breast 3.17% | BT-549 breast 3.7% | SW-620 colon 8.95% | MCF7 breast -25.2% | MDA-MB-468 breast -52.5%
inactive: MDA-MB-435 melanoma 40.3% | HCT-116 colon 20.3% | HCC-2998 colon 50.8% | KM12 colon 34.2%

CCOC(=O)/C(F)=C/C1CC1C1CCN(C(=O)OC(C)(C)C)CC1 (stereo unspecified)
inactive: T-47D breast 74.6% | BT-549 breast 125% | MDA-MB-435 melanoma 105% | SW-620 colon 101% | MCF7 breast 83.9% | HCT-116 colon 99.1% | HCC-2998 colon 111% | KM12 colon 102% | MDA-MB-468 breast 94.8%

COc1ccc(-c2cc(C(=O)Oc3ccc(C=O)cc3OC)nn2-c2ccc(S(C)(=O)=O)cc2)cc1
inactive: T-47D breast 92.2% | BT-549 breast 105% | MDA-MB-435 melanoma 98.3% | SW-620 colon 109% | MCF7 breast 84.5% | HCT-116 colon 98.3% | HCC-2998 colon 116% | KM12 colon 103% | MDA-MB-468 breast 107%

S=C(Nc1ccccc1)Nc1ccc(OCc2nc3ccc(Cl)cc3[nH]2)cc1
inactive: T-47D breast 51.5% | BT-549 breast 78.8% | MDA-MB-435 melanoma 75.2% | SW-620 colon 73% | MCF7 breast 24.8% | HCT-116 colon 77.5% | HCC-2998 colon 104% | KM12 colon 74.7% | MDA-MB-468 breast 12.1%

Cc1ccccc1NC(=O)c1cccc(NC(=O)CCl)c1
inactive: T-47D breast 74.8% | BT-549 breast 39.4% | MDA-MB-435 melanoma 72.7% | SW-620 colon 41.7% | MCF7 breast 19.2% | HCT-116 colon 27.3% | HCC-2998 colon 96.1% | KM12 colon 77.3%
active: MDA-MB-468 breast -0.88%

Cc1ccc(C(=O)Nc2cc(-c3ccncc3)cc(C(F)(F)F)c2)cc1C#Cc1cnc2cccnn12
inactive: T-47D breast 81.6% | BT-549 breast 86.8% | MDA-MB-435 melanoma 33.9% | SW-620 colon 30.7% | MCF7 breast 45.9% | HCT-116 colon 23.4% | HCC-2998 colon 63.5% | KM12 colon 36.2% | MDA-MB-468 breast 92.7%

N#Cc1ccc(C(=O)NNC(=O)CSc2nc3sc4c(c3c(=O)n2-c2ccc(Cl)cc2)CCCC4)cc1
inactive: T-47D breast 58.6% | BT-549 breast 22.7% | MDA-MB-435 melanoma 63.7% | SW-620 colon 60.3% | MCF7 breast 63% | HCT-116 colon 37.5% | HCC-2998 colon 96.1% | KM12 colon 91.2% | MDA-MB-468 breast 92%

CC(=O)Nc1cccc(-n2c(COc3ccc(I)cc3)nc3ccccc32)c1
inactive: T-47D breast 54.6% and 107% | BT-549 breast 96.9% and 110% | MDA-MB-435 melanoma 97.7% and 108% | SW-620 colon 96.6% and 108% | MCF7 breast 74.7% and 103% | HCT-116 colon 80.4% and 104% | HCC-2998 colon 118% and 119% | KM12 colon 94.7% and 98.5% | MDA-MB-468 breast 78.7% and 111%

COc1ccc(C(=O)C[n+]2cccc3c4ccccc4ccc32)cc1
inactive: T-47D breast 38.2% | BT-549 breast 33.2% | MDA-MB-435 melanoma 37.5% | SW-620 colon 36.4% | MCF7 breast 18.1% | HCT-116 colon 29.8% | HCC-2998 colon 48.5% | KM12 colon 34.9%
active: MDA-MB-468 breast 2.93%

Cc1nc2sccn2c1-c1nnc(SCC(C)C)o1
active: MDA-MB-468 breast 4.49%
inactive: T-47D breast 59.4% | BT-549 breast 88.7% | MDA-MB-435 melanoma 102% | SW-620 colon 97.6% | MCF7 breast 37.5% | HCT-116 colon 82.8% | HCC-2998 colon 113% | KM12 colon 98.1%

COc1ccc(N=Nc2c(N)nn3c(N)c(C#N)c(-c4ccc(F)cc4)nc23)cc1
inactive: T-47D breast 55.7% | BT-549 breast 49.3% | MDA-MB-435 melanoma 86.2% | SW-620 colon 88.6% | MCF7 breast 57.1% | HCT-116 colon 46.4% | HCC-2998 colon 66.7% | KM12 colon 56.7% | MDA-MB-468 breast 46.7%

Cc1cc(C(NC(=O)C2CC3(CC(Nc4cccc5c4C(=O)N(C4CCC(=O)NC4=O)C5=O)C3)C2)c2ccc3c(c2)OC(F)(F)O3)c(O)c2ncccc12 (stereo unspecified)
inactive: T-47D breast 11.5% | MDA-MB-435 melanoma 28.5% | SW-620 colon 25.6% | HCT-116 colon 15.6% | HCC-2998 colon 36.6% | KM12 colon 17.5%
active: BT-549 breast 9.92% | MCF7 breast 8.12% | MDA-MB-468 breast -30.6%

CCCCC[C@@H]1C/C=C(\C)[C@@H](O)C(C)(C)C(=O)[C@@H](C)/C=C(\C)[C@@H]2C[C@H](O)C[C@](O)(CC(=O)O1)O2
inactive: T-47D breast 13.5% | BT-549 breast 18.8% | MDA-MB-435 melanoma 24% | SW-620 colon 47.3% | HCT-116 colon 43% | HCC-2998 colon 57.1% | KM12 colon 44.6%
active: MCF7 breast 7.53% | MDA-MB-468 breast -21.2%

Cc1ccc2nc(NC(=O)Nc3cccc(Cl)c3)sc2c1
inactive: T-47D breast 98.5% | BT-549 breast 121% | MDA-MB-435 melanoma 105% | SW-620 colon 106% | MCF7 breast 66.8% | HCT-116 colon 94.7% | HCC-2998 colon 122% | KM12 colon 98.6% | MDA-MB-468 breast 93.8%

O=C(NC(=S)N1CCN(c2ncnc3c2cnn3-c2ccccc2)CC1)c1ccc(Br)cc1
inactive: T-47D breast 73.1% | BT-549 breast 65.1% | MDA-MB-435 melanoma 80.3% | SW-620 colon 81.7% | MCF7 breast 49.8% | HCT-116 colon 60.3% | HCC-2998 colon 90.5% | KM12 colon 92.5% | MDA-MB-468 breast 78%

FC(F)(F)c1cc2c(Cl)ncnc2n1CCC1CCOCC1
inactive: T-47D breast 66.6% | SW-620 colon 35% | MCF7 breast 34.7% | KM12 colon 64.3%
active: BT-549 breast -41.1% | MDA-MB-435 melanoma -29.6% | HCT-116 colon -53.5% | HCC-2998 colon -90.6% | MDA-MB-468 breast -82.9%

Cc1ccc(C2CC(c3ccc(S(=O)(=O)NCCNc4nc(N(C)C)nc(N5CCOCC5)n4)cc3)=Nc3c(N)nc(N)nc3N2)cc1 (stereo unspecified)
inactive: T-47D breast 43.8% | BT-549 breast 35.2% | MDA-MB-435 melanoma 63.6% | SW-620 colon 81.2% | MCF7 breast 27.6% | HCT-116 colon 38.7% | HCC-2998 colon 47.9% | KM12 colon 47.9% | MDA-MB-468 breast 24.2%

COc1ccc2[nH]c(=O)c(CSc3ccccc3Nc3nccc(-c4ccc(C(F)(F)F)cc4)n3)cc2c1
active: BT-549 breast -10.4% | MCF7 breast -17.5% | HCT-116 colon -8.91%
inactive: T-47D breast 11.3% | MDA-MB-435 melanoma 32.3% | SW-620 colon 17.5% | HCC-2998 colon 18.8% | KM12 colon 29.2% | MDA-MB-468 breast 13.6%

CN1CCN(C(=O)Oc2cc3c(c4ccccc24)[C@H](CCl)CN3C(=O)c2cc3cc(OCCCN4CCC4)ccc3[nH]2)[C@H]2CSSC[C@H]21
active: T-47D breast -12.9% | BT-549 breast -36.8% | MDA-MB-435 melanoma -70.2% | SW-620 colon 4.18% | MCF7 breast 3.7% | HCT-116 colon 6.44% | HCC-2998 colon -47% | KM12 colon 2.01% | MDA-MB-468 breast -78.4%
